The text below walks through data of PubChem BioAssay (NCATS).

Results filed as inconclusive are left out. A call without a number means that no potency is given here. Calls of active or inactive are those of the source. The call rests on the fitted dose curve; in most records, active means well fitted inhibition curve with a large enough effect; inconclusive means small, poorly fitted or top-dose-only effect; inactive means no such curve, though single readings can be large or run the other way.

The subject of assay [1] is Zika virus NS2B-NS3 protease (unlinked complex). Put plainly: Primary screen GU Rhodamine qHTS for Zika virus inhibitors: Unlinked NS2B-NS3 protease assay (AID 1347159). Further: nearly all actives have a fitted effect of over 60% in size. Further: potency means the concentration at half of the fitted maximal effect. The conditions noted are these: Recombinant ZIKV NS2B-NS3 protease, Rhodamine110 substrate fluorescence; series mostly up to 107 µM. A digest of the protocol: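 Enzyme 25 nM in Tris-HCl pH 8.0 + 0.01% Tween 20; compounds up to 114 microM, 15 min RT dark; + Rhod110 substrate 1.5 microM; read t0 and 15 min; delta fluorescence → % inhibition → 4-parameter Hill fit.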
A general note: qHTS replaces the single test concentration by a dilution series.

In assay [2] the test system is Zika virus NS2B-NS3 protease (linked construct). Put plainly: Primary screen NINDS Rhodamine qHTS for Zika virus inhibitors (AID 1347160). Further: nearly all actives have a fitted effect of over 55% in size. To be noted: purified NS2B-NS3 protease, Rhodamine110 substrate fluorescence; series mostly up to 57.1 µM. A digest of the protocol:
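Enzyme (25 nM, linked NS2B-NS3) was preincubated 15 min with compound in 10 mM Tris-HCl pH 8.0, 0.01% Tween 20. Rhodamine110 substrate (1.5 microM) was then added and fluorescence read at start and after 15 min.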

`CN(C)CCn1cc(-c2ccc(F)cc2)c(-n2cccc2)n1`: the Potency entry in assay [1] and in assay [2] was “inactive” throughout.

As to `O[C@@](Cc1ncc(CC2(C(F)(F)F)CC2)[nH]1)(c1ccc(-n2cccn2)cc1)C(F)(F)F`, the Potency result in assay [1] and in assay [2] was “inactive” each time.

As for `CC(=O)OC1CC(O)(C(C)C)C2C(OC(=O)c3ccc(O)cc3)C=C(C)C(=O)CC12C` (centres undefined), the Potency entry in assay [1] and in assay [2] was “inactive” in each case.

As for `O=C(NCC1(N2CCN(c3ccccc3)CC2)CCOCC1)c1cccnc1Sc1ccccc1`, the Potency result in assay [1] and in assay [2] was “inactive” in each case.

`Nc1nc(Cl)nc2c1ncn2C1OC(CO)C(O)C1F` (centres undefined): the Potency entry in assay [1] and in assay [2] was “inactive” throughout.

In the case of `CNCCCC1(c2ccccc2)OC(C)(C)c2ccccc21` (centres undefined), the Potency result in assay [1] and in assay [2] was “inactive” in each case.

For the compound `Cc1nc(NC(=O)N2CCC[C@H]2C(N)=O)sc1-c1ccnc(C(C)(C)C(F)(F)F)c1`, the Potency entry in assay [1] and in assay [2] was “inactive” each time.

Turning to `CC(=O)OC/C(=C/C(=O)O)CC[C@@H]1C(C=O)=CC[C@@H]2C(C)(C)CCC[C@@]12C`, in assay [1], the Potency is 10 µM (active). The Potency entry in assay [2] was “inactive”.

On to `Cc1[nH]c2ccc(F)cc2c1-c1nc2c3cccnc3c3ncccc3c2[nH]1`, for which the Potency entry in assay [1] and in assay [2] was “inactive” throughout.

Turning to `O=C(NCCN1CCN(c2cccc3c2OCCO3)CC1)c1ccc(F)cc1`, the Potency entry in assay [1] and in assay [2] was “inactive” throughout.

In the case of `Cn1cc(-c2ccc(S(=O)(=O)n3ccc(/C=C/C(=O)Nc4ccccc4N)c3)cc2)cn1`, the Potency entry in assay [1] and in assay [2] was “inactive” in each case.

For the compound `Cn1c(=O)c(F)c(Nc2ccc(I)cc2F)c2c(=O)n(CC(O)CO)cnc21` (centres undefined), the Potency entry in assay [1] and in assay [2] was “inactive” throughout.

Regarding `CC1(C)CCC2(C(=O)OC3OC(COC4OC(CO)C(O)C(O)C4O)C(O)C(O)C3O)CCC3(C)C(=CCC4C5(C)CCC(OC6OCC(O)C(O)C6O)C(C)(C)C5CCC43C)C2C1O` (centres undefined), the Potency entry in assay [1] and in assay [2] was “inactive” throughout.

For the compound `CC(NCCCc1cccc(C(F)(F)F)c1)c1cccc2ccccc12` (centres undefined), the Potency entry in assay [1] and in assay [2] was “inactive” throughout.

With `Cc1cc2c(N3CCCC3)nc(N3CCCC3)nc2n1C`, the Potency result in assay [1] and in assay [2] was “inactive” in each case.

For `CC(=O)C1=CCC2C3CC=C4CC(O)CC(O)C4(C)C3C(O)CC12C` (centres undefined), the Potency result in assay [1] and in assay [2] was “inactive” in each case.

As for `CCCn1cc2c(nc(NC(=O)Nc3ccc(OC)cc3)n3nc(-c4ccco4)nc23)n1`, the Potency result in assay [1] and in assay [2] was “inactive” in each case.

For the compound `C=C(C)C1=C[C@@]2(C)C(=CC1=O)CC[C@@H](O)[C@@H]2C`, the Potency result in assay [1] and in assay [2] was “inactive” each time.

Take `C=CCCN1CCC2(CC1)CN(C(=O)c1c(F)cccc1F)c1ccc(Cl)cc12`: the Potency result in assay [1] and in assay [2] was “inactive” throughout.

As to `C1=C/COCc2cc(ccc2OCCN2CCCC2)Nc2nccc(n2)-c2cccc(c2)COC/1`, the Potency entry in assay [1] and in assay [2] was “inactive” throughout.

Consider `CC(C)(F)CC(NC(c1ccc(-c2ccc(S(C)(=O)=O)cc2)cc1)C(F)(F)F)C(=O)NC1(C#N)CC1` (centres undefined), for which the Potency entry in assay [1] and in assay [2] was “inactive” throughout.

Take `O=C(Nc1cccnn1)N1CCN(c2nccc(-c3ccc(F)c(F)c3)n2)CC1`: the Potency entry in assay [1] and in assay [2] was “inactive” in each case.

On to `C=C1C(=O)OC2/C=C(\COC(C)=O)CC/C=C(\C=O)CC(OC(=O)CC(C)C)C12` (centres undefined), for which the Potency entry in assay [1] and in assay [2] was “inactive” throughout.

On to `O=C(NC1(c2ccccc2)CC1)c1c(CN2CCC(N3CCCCC3)CC2)c(-c2cccc(C(F)(F)F)c2)nc2cc(Br)ccc12`, for which the Potency entry in assay [1] and in assay [2] was “inactive” each time.

`Nc1nc2c(cnn2CCCc2ccc(O)cc2)c2nc(-c3ccco3)nn12`: the Potency result in assay [1] and in assay [2] was “inactive” each time.

Turning to `CCN1C(C)(C)CC(Oc2ccc(C(=O)Nc3ccc(NC(=O)Nc4cc(C(C)(C)C)on4)cc3)nc2)CC1(C)C`, the Potency result in assay [1] and in assay [2] was “inactive” each time.

Take `CC(=O)CC(=O)Nc1ccc(Cl)c(C(F)(F)F)c1`: the Potency entry in assay [1] and in assay [2] was “inactive” throughout.
